Laboratory results as given in the supplement of paper PMC6555819.

Each sequence was assayed on PPARg:RXRa DBDmut IVT, anti-RXR (DBD mutation: RXRa K156A/R161A, NR concentration 270 nM, RXRa partner concentration 90 nM) (assay: PBM binding z-score (relative to random genomic background probes); higher = stronger binding; sequences stand for … in GC…GCGATTGACAGCGTAGAATGAAGG).
Procedure, shortened: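 Binding z-scores take random background probes as their reference. They come from custom Agilent 4×180K protein-binding microarrays incubated 1 h with ligand-free nuclear receptor dimers, with antibodies against each partner (one per run) detecting binding. Scanned fluorescence was regression-normalized.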
CATACAGGTTCAGCTAGGCCAGAGTAGGGACGGC showed a PBM binding z-score of -0.2. TCGAGTAGGTTAGTCGGTGCATTCAGCCAACATA gave a PBM binding z-score of 1.78. With CAACCTAGGTCACAGAGGTCAAAGTCCGTGCGTA the PBM binding z-score was 5.47. ATACCAAGGTGATGGTGAGGTCGTTGATACTAAC gave a PBM binding z-score of 0.223. Work on ATCTCTAGGTAACCAACTTCAGTGAATGCCGAAC yielded a PBM binding z-score of 4.05. In the case of CGGCAAAGTTCAAGGTAACGTAACAGAAAGCAGC, the PBM binding z-score is reported as 0.813. With CCTGCTTGGTCAATGGTCAGCTAAAGCAGCTCGC the PBM binding z-score was 0.434. CGTCCAAGGTCAGAGAGATCAGTGAATGCCGAGT gave a PBM binding z-score of 2.6. ACAGGCAGGTGAGTGAAGGTAACTCAGCTGGACG gave a PBM binding z-score of 0.549. TCTAGCGGGCCAGAGGGTCACTCAAGAGGTACGG gave a PBM binding z-score of 0.727. TCTATTAGCTGAAGGGCAACCGACGAGTCCGTTT was tested, and the PBM binding z-score was 1.6. In the case of TCTTGTAGATCAATAGACGTTAAGAAAGTGCGCT, the PBM binding z-score is reported as 1.93. CCTACTGGGCCACAAAAGGTCATTGATTCAGTGA showed a PBM binding z-score of 5.38. TAGCCTAGGGCAGATCGGGCCAGTATACGCTATA gave a PBM binding z-score of -0.53. CCTTACGGGTCAAGGTTACAGCACGGGTGGTACG gave a PBM binding z-score of 2.05. For CTTACTGGGCCAAAAAGGTCATTGATGCCGATAA, the PBM binding z-score was 6.06. Work on CATACAAGGTCAGCTAGGCCAGAGTAGGGACGGC yielded a PBM binding z-score of 2.49. For CCGGCTGGGGCAAGGTTACCATAACGCACAGCCA, the PBM binding z-score was -0.429. For GCAGACAGGTGAAGCGCAGGTAACTCAGGGTGGC, the PBM binding z-score was 0.302. With AGTCAAAGTTCACTAGGTAAAGTAAGATTCAGCT the PBM binding z-score was 1.8. For CGTCCAAGGTCAAGGTCAGGGAAAGAGACTCGAA, the PBM binding z-score was 4.11. In the case of CAAACTAGGTCACCGGAATGTCAAAGTCCGCATG, the PBM binding z-score is reported as 8.65. TGAATGAGGTTAAAGATAAGGGAACGTGGCGTCG was tested, and the PBM binding z-score was 2.35. ATCGAAAGGTCGTCAGGTGAGTATACAGAAAGGC was tested, and the PBM binding z-score was 0.0444. TCTATTAGTTGAAGGGCATCCGACGAGTCCGTTT gave a PBM binding z-score of 2.32. For CGTAAAAGTTCAAGGTAACGTAACAGAAAGCAGC, the PBM binding z-score was 0.129. In the case of TCAGAGAGGTGAAGGTAACTCAGGTACGCAGTCG, the PBM binding z-score is reported as 3.17. ATCTCTAGGTAAAGTGCAGTGAAAGATCGATAGA showed a PBM binding z-score of 2.44. Work on ATCTCTAGGTAAAAGGTCAGTGAATCCCGAGGAT yielded a PBM binding z-score of 3.67. Sequence TGAATGAGGTTATAGGATCAGGGAACGTTGCAAA has a PBM binding z-score of 1.16. TGAATGAGGTTAGAGATCAGGGAACGTGGCGTCG gave a PBM binding z-score of 0.771. CGTCCATGGTCAGAGAGGTCAGTGAATGCCGAGT gave a PBM binding z-score of 0.536. TCTGCTAGTTCAACGATGGTCAGCTAATCTGCTA showed a PBM binding z-score of 0.463. GATACAGGATCAAGGCCAGAGTACGCGTATTGAT gave a PBM binding z-score of -0.344. Sequence CATACTGGGCCATTCAGAGGTCATTGATCATATG has a PBM binding z-score of 3.86. In the case of ATCTCTAGGTAAACTTCAGTGAAAGATCGATAGA, the PBM binding z-score is reported as 2.68. In the case of TCGAGTAGGTTAGTCGGGGAATTCAGCCAACATA, the PBM binding z-score is reported as 2.15. Sequence CTACCAAGTTGAACAAGGTCGTTGATTACTATTC has a PBM binding z-score of 0.743. GCTGCTAGGTCAGGTTGGACAGCTAACGGGTACG gave a PBM binding z-score of 2.44. AATACAGGGTCACCGTAGGCCAGAGTACGCACAG gave a PBM binding z-score of 3.34.
